Screen size: about 87,000 compounds; about 360 (0.41%) were called active. For the sample, actives were picked, then their nearest neighbours and some compounds at random. A number with no mark means an inactive call. No stated cut-off is given here; in the data, active means cytotoxicity above about 50%; inactive means the rest.

The assay in a line: cytotoxicity in HT1080 fibrosarcoma cells, cell-based, fluorescence readout (AID 620).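 Further: cells exposed to compound overnight then 4 h with Alamar Blue; 0% = vehicle DMSO and 100% = killing control.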 The following applies: HT1080 viability, at 10 µM, active compounds read high.
As for `O=C(Nc1ccc(N2CCOCC2)c(Cl)c1)c1c(F)c(F)c(F)c(F)c1F`, the cytotoxicity is 8.9%.
Next, `OC(CCN1CCCC1)(c1ccccc1)C1CCCCC1` (centres undefined): -2.5%; `O=C(CNS(=O)(=O)c1ccc(F)cc1)N1CCN(c2ccccc2)CC1`: 7%; `CSCC[C@H](Nc1ncnc2sc(C)c(C)c12)C(=O)O`: -6%.
Next, `O=c1cc(-c2ccccc2)c2ccccc2[nH]1`: -2.5%; `Cn1c(SCC(=O)NCCNC(=O)CSc2nnc(C(F)(F)F)n2C)nnc1C(F)(F)F`: 5.9%; `CCOc1ccccc1C1CC(=O)Nc2cc3c(cc21)OCCO3` (centres undefined): 68.1% (active).
Regarding `COc1ccc(C2C3=C(CC(C)(C)CC3=O)Oc3ncn(CCCn4ccnc4)c(=N)c32)cc1` (centres undefined), the cytotoxicity is 20.5%.
Next, `CC1CCN(S(=O)(=O)c2ccc3c(c2)C(=NO)c2cc(S(=O)(=O)N4CCC(C)CC4)ccc2-3)CC1`: 4.2%; `O=C(Nc1cccc(-c2cc3ccccc3oc2=O)c1)c1ccc(Br)o1`: -1.6%; `C(=C\c1ccccc1)/CSc1nnc(-c2ccccc2)n1Cc1ccco1`: 53.5% (active).
Next, `Cc1ccc2[nH]c3c(=O)n(CCCN4CCOCC4)cnc3c2c1`: -1.5%.
For `Cc1ccc2cc(CN(Cc3ccco3)C(=O)c3cccs3)c(=O)[nH]c2c1`, the cytotoxicity is 59.8% (active).
Next, `CS(=O)(=O)N(CC(=O)N1CCCCC1)c1sc2c(c1C#N)CCCC2`: 15.6%; `Cc1cc(NCCCn2ccnc2)n2ncc(-c3ccccc3)c2n1`: -5.3%; `Cn1c(=N)n(CC(=O)O)c2ccccc21`: 0.2%.
For `CCN(CC)C(=O)CSc1nc2sc(C)c(C)c2c(=O)[nH]1` the value was -6.3%.
Next, `O=C(Nc1ccc(N2CCOCC2)c(Cl)c1)c1cc2ccccc2o1`: 89.6% (active); `O=C(Nc1nnc(C(F)(F)F)s1)c1cccnc1`: 24%; `CC(=O)n1cc(Nc2ccccc2C(=O)O)c2ccccc21`: 0.2%.
As for `Cn1c(=O)c2c(nc(SCCCC#N)n2Cc2c(F)cccc2Cl)n(C)c1=O`, the cytotoxicity was 1.4%.
Next, `COc1ccc(OC)c(S(=O)(=O)Nc2cc(OC)c(Cl)cc2OC)c1`: 9.8%.
Next, `CC(=O)N(c1ccc(Cl)cc1)c1c[nH]c2ccccc12`: 3.1%; `COC(=O)c1ccc(Oc2nc(C)cc(Oc3ccccc3)n2)cc1`: 11.3%; `Nc1[nH]c(=S)[nH]c(=O)c1-c1ccccc1`: -5%.
For the compound `Cc1ccc(NC(=O)CN2CCCCCC2)c(Br)c1`, the cytotoxicity was -14.9%.
`COc1ccc(NS(=O)(=O)c2cc(C(=O)O)ccc2C)cc1`: the cytotoxicity was -2.1%.
Next, `COc1ccc(NC(=O)CCN2CCN(S(=O)(=O)c3ccc(Cl)cc3)CC2)cc1`: -5.2%; `CC(C)NC(=O)c1ccccc1-c1nc(-c2ccccc2Cl)no1`: 50.9% (active).
For `COc1ccc(S(=O)(=O)Nc2cc3c(C(C)=O)c(C)oc3c3ccccc23)cc1` the value was 62.6% (active).
Next, `CCOc1ccccc1NC(=O)CN(c1ccc(OC)cc1)S(=O)(=O)c1c(C)noc1C`: 53.1% (active); `COc1ccc2nc(-c3ccccc3)[nH]c2c1`: 28.2%.
Regarding `Cc1cc(C(=O)OCC(=O)N2CCN(C(=O)c3ccco3)CC2)c(C)n1-c1ccc(F)cc1`, the cytotoxicity is -4.9%.
For `CCOC(=O)CS(=O)(=O)c1ccccc1` the value was -4.5%; for `CSc1ccc2c(c1)N(CCC1CCCCN1C)c1ccccc1S2` (centres undefined), 82.9% (active); for `CC1CCCCC1NC(=O)CSc1nncs1` (centres undefined), -0.9%.
For `O=C(CNc1cccc2ccccc12)N/N=C/C(Br)=C/c1ccccc1` the value was 1.9%; for `COc1ccc(/C=C2\CCc3ccccc3C2=O)cc1Cn1cccn1`, -6.8%.
As to `Nc1nc(NCc2ccccc2)nc(-c2ccccc2)n1`, the cytotoxicity was 12.3%.
For `O=S(=O)(O/N=C1\CCCc2ccccc21)c1ccccc1` the value was 21.4%; for `CC1=CCC(Cc2nc3ccccc3o2)C1(C)C` (centres undefined), 0.6%; for `CCOC(=O)c1ccc(N=CC2=C(O)CC(c3ccco3)CC2=O)cc1` (centres undefined), -1.5%.
As for `COc1ccc(C2C(C#N)=C(N)Oc3cc(O)ccc32)cc1OC` (centres undefined), the cytotoxicity is -13.3%.
As for `COc1cccc(OCCSc2nnc3sc4ccccc4n23)c1`, the cytotoxicity was 12.4%.
Next, `CCOC(=O)c1c(C)oc2c(F)c(F)c(F)c(F)c2c1=O`: 96.5% (active); `O=C(NC(Cc1ccc2c(c1)OCO2)C(=O)N1CCCC1C(=O)O)c1ccccc1` (centres undefined): 3.5%; `COc1ccc(N2CCN(C(=O)CN(Cc3ccc(Cl)cc3)S(C)(=O)=O)CC2)cc1`: -6.4%.
Turning to `Cc1cnc(C(=O)OCC(=O)N2c3ccccc3NC(=O)C2(C)C)cn1`, the cytotoxicity is -0.5%.
As to `O=C(Nc1cccc(Cl)c1)N(CCN1CCOCC1)Cc1cccc(Cl)c1`, the cytotoxicity was 24%.
For `Cc1cccnc1Nc1nc(-c2ccc(O)c(O)c2)cs1` the value was 9.2%; for `Cn1c(SCC(=O)NC2CCCC2)nnc1-c1ccc(S(=O)(=O)N2CCOCC2)cc1`, 4.3%; for `COc1ccc(OC)c(N2CC(O)=C(c3nc4ccccc4s3)C2=N)c1`, -5.7%.
Next, `CC1=CC(C)(C)N(C(=O)CN2C(=O)c3ccccc3C2=O)c2ccccc21`: 12.7%; `CCC1=Nc2cc(C(=O)NCCCOC(C)C)ccc2Sc2ccccc21`: 39.6%; `CO/N=C/C(=N\Nc1ccc(OC)cc1)C(=O)c1ccc(OC)cc1`: 11.7%.
For `O=C(NCc1ccncc1)Nc1ccc(F)cc1` the value was 14.7%.
For `COc1cccc(C2=NOC(C(=O)NCc3cccs3)C2)c1` (centres undefined), the cytotoxicity is -1.8%.
Take `COc1ccc(C2=NOC(C(=O)NCc3ccc(F)cc3)C2)cc1` (centres undefined): the cytotoxicity was 7%.
For `CCOC(=O)c1c(NC(=O)CSc2nnc(-c3ccccc3C)n2C)sc(C(C)=O)c1C`, the cytotoxicity was -23.9%.
For `COC(=O)CSc1nc(-c2ccc(F)cc2)cc(C(F)(F)F)n1` the value was -10%; for `CCOc1ccc(NC(=O)CSc2nnc(-c3ccco3)n2C)cc1`, -3.7%.
For `Cn1c2ccccc2c2cc(C(=O)O)ccc21` the value was 6.9%; for `CCOc1ccc(OCC)c(NC(=O)CN(C)S(=O)(=O)c2cnc[nH]2)c1`, 11.3%.
For `Cc1ccc(-n2c(-c3ccc(Br)cc3)c[n+]3c2CCc2ccc4cccnc4c2-3)cc1` the value was 63.8% (active).

Values taken from PubChem BioAssay AID620 (Sanford-Burnham Center for Chemical Genomics, 2007).
